PubChem BioAssay (NCI)
Compounds without any hit were thinned out: in the full panel of roughly 83,000, 20% have a hit.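 Values shown are percent growth following 48 h exposure of cells in 96-well plates to a single concentration of compound; below 10 was considered active.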 Calls of active or inactive are those of the source.

test system: SW-620 colon; experiment: NCI-60 one-dose screen, 48 h (100 = growth as untreated, 0 = no growth, -100 = all killed); details: 10 µM unless noted

SMILES	growth
NC(=O)NN=C(C1CC1)C1CC1	98.6% (inactive)
Clc1ccc(CCC(Cn2ccnc2)Sc2c(Cl)cccc2Cl)cc1 (stereo not drawn)	65.2% (inactive)
c1ccc(-c2nn[nH]n2)c(-c2ccc(CN3CCN(c4nsc5ccccc45)CC3)cc2)c1	88.7% (inactive)
COC1CC2CCC(C)C(O)(O2)C(=O)C(=O)N2CCCCC2C(=O)OC(C(C)CC2CCC(O)C(OC)C2)CC(=O)C(C)C=C(C)C(O)C(OC)C(=O)C(C)CC(C)/C=C/C=C/C=C1C (stereo not drawn)	64.5% (inactive)
O=C(/C=C/c1ccc(Cl)cc1)c1ccccc1	89.3% (inactive)
O=C1OCCCCCCCCCC#Cc2ccccc21	93.9% (inactive)
O=C(OC[C@H]1O[C@H](OC(=O)c2cc(O)c(O)c(OC(=O)c3cc(O)c(O)c(O)c3)c2)[C@H](OC(=O)c2cc(O)c(O)c(OC(=O)c3cc(O)c(O)c(O)c3)c2)[C@@H](OC(=O)c2cc(O)c(O)c(OC(=O)c3cc(O)c(O)c(O)c3)c2)[C@@H]1OC(=O)c1cc(O)c(O)c(OC(=O)c2cc(O)c(O)c(O)c2)c1)c1cc(O)c(O)c(OC(=O)c2cc(O)c(O)c(O)c2)c1	47.5% (inactive)
NC(N)=N/N=C(/c1ccccc1)c1ccc(Cl)cc1	47.6% (inactive)
CC1(C)OC(=O)C(=Cc2ccccc2Br)C(=O)O1	96.2% (inactive)
CCOC(=O)/C(=C/c1ccccc1)C(=O)c1ccccc1	70.9% (inactive)
Cc1c(NCc2nnc3n(Cc4ccccc4)c(=O)c4c5c(sc4n23)CCCC5)c(=O)n(-c2ccccc2)n1C	103% (inactive)
C/C(=N/N=C(N)N)c1ccc(N)cc1	97% (inactive)
COc1cc2c(-c3nc4cc(Cl)c(F)cc4s3)cc(=O)oc2c(C)c1OC	-58.3% (active)
Cn1c(=O)c2nc(SCc3ccccc3)n(C)c2n(C)c1=O	106% (inactive)
O=C(/C(=C/c1ccc([N+](=O)[O-])cc1)c1ccccc1)c1ccccc1	11.7% (inactive)
CC(C)(C)c1ccc(C(O)CCCN2CCC(C(O)(c3ccccc3)c3ccccc3)CC2)cc1 (stereo not drawn)	-77.1% (active)
CCCCc1nc(Cl)c(CO)n1Cc1ccc(-c2ccccc2-c2nn[nH]n2)cc1	103% (inactive)
CCCCN(CCCC)CCCOC(=O)c1ccc(N)cc1	74.6% (inactive)
CO[C@H]1CC(O[C@@H]2/C(C)=C/C[C@@H]3C[C@@H](C[C@]4(CC[C@H](C)[C@@H](C5CCCCC5)O4)O3)OC(=O)[C@@H]3C=C(C)/C(=N/O)[C@H]4OC/C(=C\C=C\[C@@H]2C)[C@]43O)O[C@@H](C)C1O (stereo partly drawn)	-73.2% (active)

SMILES	growth
Cc1cc2c(C#N)n3c(c2cc1C)C(=O)C(c1ccccc1)Oc1ccccc1-3 (stereo not drawn)	47.3% (inactive)
Cc1ccc(C(C)C)cc1NC(=O)Nc1ccc([N+](=O)[O-])cc1	10.5% (inactive)
CC/C=C\C=C/C(=O)N/C=C/CC1Cc2cccc(O)c2C(=O)O1 (stereo not drawn)	26.9% (inactive)
Cc1cc(N2CCOCC2)nc(N2CCOCC2)n1	102% (inactive)
COc1cc(OC)c2cc(C(=O)O)c(=O)oc2c1	103% (inactive)
COc1cc(/C=C/C(=O)c2c(-c3ccc(F)cc3)nc3sc(C)nn23)cc(OC)c1OC	19.2% (inactive)
CC[C@@H]1OC(=O)[C@H](C)[C@@H](O[C@H]2C[C@@](C)(OC)[C@@H](O)[C@H](C)O2)[C@H](C)[C@@H](O[C@@H]2O[C@H](C)C[C@H](N(C)C)[C@H]2O)[C@](C)(O)C[C@@H](C)[C@@H]2N[C@@H](COCCOC)O[C@H]([C@H]2C)[C@]1(C)O	111% (inactive)
N#Cc1ccc(NC(=O)Nc2ccc(Oc3ccc(NC(=O)Nc4ccc(C#N)cc4)cc3)cc2)cc1	15.8% (inactive)
Nc1c2ccccc2nc2ccccc12 (tested in a mixture with another compound)	15.6% (inactive)
COc1cc2c(C#N)n3c(c2cc1OC)C(=O)C(c1ccccc1)Oc1ccccc1-3 (stereo not drawn)	87.6% (inactive)
CC[C@H](C)C(=O)O[C@H]1C[C@@H](C)C=C2C=C[C@H](C)[C@H](CC[C@@H]3C[C@@H](O)CC(=O)O3)[C@H]21	99.2% (inactive)
O=C(/C(=C/c1cccc([N+](=O)[O-])c1)c1ccccc1)c1ccccc1	10.9% (inactive)
NC(N)=NN=c1c(=O)c2ccccc2c1=O	-67% (active)
NS(=O)(=O)c1ccc(NC2=C(Cl)C(=O)c3ccccc3C2=O)cc1	95% (inactive)
COc1ccc(OC)c(NC(=O)c2cc3oc4ccccc4c3cc2O)c1	104% (inactive)
CCS(=O)(=O)OCCCl	108% (inactive)
COc1ccc(-c2csc(NC(=O)c3cc(O)c(O)c(O)c3)n2)cc1	56.8% (inactive)
CCCc1cc(=O)n2c(C(=O)Nc3ccccc3OC)c(C(=O)Nc3ccc(F)cc3)sc2n1	64.1% [30 µM] (inactive)
COc1cc(C2=NN(C(C)=O)C(c3ccc(OC(C)=O)cc3OC(C)=O)O2)c(OC(C)=O)c2ccccc12 (stereo not drawn)	30.9% (inactive)
